Assay outcomes as filed in PubChem BioAssay.
PrPC TRFRET – reduces human prion protein on the cell surface; 0.43% of 370,000 active; cell surface PrPC, TR-FRET read-out; inhibition, % at 13.8 µM; P04156; in the data active = inhibition above about 24%; also: 0% = median of the test wells and 100% = reference compound wells
BJeLR lethal – BJeLR cell viability loss | BJeLR (HRASV12) viability, CellTiter-Glo ATP luminescence, 48 h | inhibition, % (no concentration beside the values) | 0.17% of 300,000 active; in the data active = inhibition above about 50%
GDH-TPI counter-1 – counter-screen for M. tuberculosis FBA inhibitors: GDH-TPI coupled enzymes. inhibition, % at 4.8 µM. GDH-TPI coupled enzyme counterscreen, NADH absorbance. 1.2% of 360,000 active; in the data active = inhibition above about 30%;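 also: 0% = DMSO wells and 100% = wells lacking the enzyme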
Mtb FBA inh – inhibits M. tuberculosis FBA enzyme; P9WQA3; purified M. tuberculosis FBA, fluorescence read-out; inhibition, % at 1 µM; 2.3% of 360,000 active; AID 588726;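 also: 0% = vehicle and 100% = reference inhibitor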
Target sequence (P9WQA3 whole entry, looked up): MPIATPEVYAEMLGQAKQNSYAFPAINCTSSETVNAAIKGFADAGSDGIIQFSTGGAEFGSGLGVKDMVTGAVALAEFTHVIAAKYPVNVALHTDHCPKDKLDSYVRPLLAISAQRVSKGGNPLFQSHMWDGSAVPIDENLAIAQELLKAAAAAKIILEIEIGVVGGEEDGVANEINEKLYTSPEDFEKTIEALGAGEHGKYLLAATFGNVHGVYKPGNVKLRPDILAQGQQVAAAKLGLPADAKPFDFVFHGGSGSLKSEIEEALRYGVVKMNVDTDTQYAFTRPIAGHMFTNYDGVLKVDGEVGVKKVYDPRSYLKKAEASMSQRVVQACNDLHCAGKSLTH
RecA splice inh – Mtb RecA intein splicing inhibition | cell-free RecA intein splicing, fluorescence | inhibition, % (test concentration not listed) | 0.75% of 290,000 active; in the data active = inhibition above about 30%;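 also: 0% = vehicle wells and 100% = reference inhibitor control wells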
Mtb FBA confirm – confirmation of M. tuberculosis fructose-bisphosphate aldolase inhibitors; 78% of 5,600 active; shares compounds with Mtb FBA inh; AID 651616; purified M. tuberculosis FBA, fluorescence read-out; inhibition, % at 1 µM;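 also: 0% = vehicle wells and 100% = reference inhibitor wells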
GDH-TPI counter-2 – counter-screen for M. tuberculosis FBA inhibitors: GDH-TPI coupled enzyme inhibition; shares compounds with Mtb FBA inh; GDH-TPI coupled enzyme counterscreen, fluorescence; inhibition, % at 1 µM; 81% of 5,600 active; AID 652141; in the data active = inhibition above about 10%
Active calls of the source: *. The list is not random: actives were taken first. Their share in the collection is about 4.2%. Rule as the data show it, unless noted: active = inhibition above about 27%; inactive = the rest.

O=[N+]([O-])c1ccc2[nH]c(O)c(N=NC(=S)NCC3CCCO3)c2c1 (stereo unspecified) was read as PrPC TRFRET -9, BJeLR lethal 10, GDH-TPI counter-1 14, Mtb FBA inh -2 and RecA splice inh 1.
Screening COc1ccc(/C=C/C(Cc2cccc(C(C)=O)c2)c2ccc(C)cc2)cc1 (stereo unspecified) returned PrPC TRFRET 5.
N#Cc1ccc(OCC(=O)NC2CCCCCC2)cc1 was read as PrPC TRFRET -2, GDH-TPI counter-1 8 and Mtb FBA inh 0.
O=C(OCC#CCSc1nnc(-c2cccc3ccccc23)o1)c1cccc2[nH]ccc12 was read as PrPC TRFRET -2, GDH-TPI counter-1 16, Mtb FBA inh 36*, Mtb FBA confirm 64* and GDH-TPI counter-2 51*.
Screening Cc1cccc(S(=O)(=O)c2c(N)n(/N=C/c3ccco3)c3nc4ccccc4nc23)c1 returned PrPC TRFRET 4, BJeLR lethal -6, GDH-TPI counter-1 25, Mtb FBA inh 12 and RecA splice inh 1.
Cc1cc(=O)n2[nH]cc(-c3ccccc3)c2n1 was read as PrPC TRFRET 1, BJeLR lethal 7, GDH-TPI counter-1 7, Mtb FBA inh 34*, RecA splice inh -2, Mtb FBA confirm 73* and GDH-TPI counter-2 60*.
Screening N#Cc1cc(-c2ccccc2)oc1/N=C/c1ccccc1O returned PrPC TRFRET 7, BJeLR lethal -2, GDH-TPI counter-1 10, Mtb FBA inh 59*, RecA splice inh -5, Mtb FBA confirm 45* and GDH-TPI counter-2 29*.
`CC1CCCCN1C(=O)c1ccc(CNC(=O)c2cccc(Br)c2)cc1` (stereo unspecified) gave PrPC TRFRET 7.
Screening Cc1ccccc1N(CC(=O)N1CCN(c2ccccc2)CC1)S(C)(=O)=O returned PrPC TRFRET -1, BJeLR lethal 5, GDH-TPI counter-1 4, Mtb FBA inh 28*, RecA splice inh 2, Mtb FBA confirm 52* and GDH-TPI counter-2 37*.
Screening CCOc1ccc2c(c1)c(N=Nc1cccc(C(=O)O)c1)c(O)n2C returned PrPC TRFRET -5, BJeLR lethal -10, GDH-TPI counter-1 10, Mtb FBA inh -8 and RecA splice inh 7.
For COc1cc(/C=N/NC(=O)CNC(=O)c2ccco2)ccc1O the results were PrPC TRFRET -1, BJeLR lethal -8, GDH-TPI counter-1 9, Mtb FBA inh 4 and RecA splice inh -6.
For Cc1cc(OCC(=O)NCCN2CCOCC2)c2c(C)c(C)c(=O)oc2c1 the results were PrPC TRFRET -13, BJeLR lethal 6, GDH-TPI counter-1 10, Mtb FBA inh 52*, RecA splice inh -5, Mtb FBA confirm -6 and GDH-TPI counter-2 -6.
`COc1ccc2[nH]c(-c3ccccc3)cc2c1` gave PrPC TRFRET 5, BJeLR lethal 2, GDH-TPI counter-1 8, Mtb FBA inh 100*, RecA splice inh 1, Mtb FBA confirm 91* and GDH-TPI counter-2 71*.
Screening C[C@H](NC(=O)OCc1ccccc1)P(=O)(O)O returned PrPC TRFRET 5.
For C=CCOC(=O)COc1ccc2c(C)c(C)c(=O)oc2c1C the results were PrPC TRFRET 8, BJeLR lethal -1, GDH-TPI counter-1 11, Mtb FBA inh 58*, RecA splice inh 1, Mtb FBA confirm 32* and GDH-TPI counter-2 34*.
Screening O=c1c2ccccc2oc2ccc(NCCCN3CCOCC3)cc12 returned PrPC TRFRET 0, BJeLR lethal 2, GDH-TPI counter-1 8, Mtb FBA inh 1 and RecA splice inh -13.
`CCOc1ccc(-n2c(SCC(=O)Nc3ccc(S(=O)(=O)Nc4cc(C)nc(C)n4)cc3)nnc2-c2cccc(C)c2)cc1` gave PrPC TRFRET 11.
For CC1CCN(C(=O)c2cc3c(=O)n4ccccc4nc3s2)CC1 the results were PrPC TRFRET -2, BJeLR lethal -4, GDH-TPI counter-1 15, Mtb FBA inh 87*, RecA splice inh -45, Mtb FBA confirm 132* and GDH-TPI counter-2 100*.
Screening COCCCn1c(N)c(C(=O)Nc2sc3c(c2C(=O)OC)CCCC3)c2nc3ccccc3nc21 returned PrPC TRFRET -9, BJeLR lethal -14, GDH-TPI counter-1 0, Mtb FBA inh 2 and RecA splice inh 5.
`O=C(Nc1c(C(=O)Nc2ccccc2)cnn1-c1ccccc1)c1ccco1` gave PrPC TRFRET 1, BJeLR lethal 1, GDH-TPI counter-1 4 and Mtb FBA inh 0.
O=S1(=O)c2c(NCc3ccco3)cccc2Oc2ccccc2CN1Cc1cn(Cc2cccc(F)c2)nn1 was read as PrPC TRFRET 1.
`COCc1c(Br)c(C)[nH]c(=O)c1C#N` gave PrPC TRFRET 9, BJeLR lethal 11, GDH-TPI counter-1 18, Mtb FBA inh 32*, RecA splice inh 1, Mtb FBA confirm 71* and GDH-TPI counter-2 50*.
For COc1ccc2oc(C(=O)OCC(=O)N(C)C3CCCCC3)c(C)c2c1 the results were PrPC TRFRET -7, BJeLR lethal -5, GDH-TPI counter-1 6, Mtb FBA inh 38*, RecA splice inh -1, Mtb FBA confirm 2 and GDH-TPI counter-2 -6.
COc1ccc(C(=O)N2CCCC(C(=O)N3CCCCCC3)C2)cc1 (stereo unspecified) was read as PrPC TRFRET 1, BJeLR lethal 2, GDH-TPI counter-1 -8, Mtb FBA inh 0 and RecA splice inh 2.
`COc1ccc(Cn2c(NC(=O)c3ccccc3)nc(Cc3ccccc3)c2-c2ccccc2)c(OC)c1` gave PrPC TRFRET 5.
Screening FC(F)(F)c1ccc2c(c1)NCC1CCCN21 (stereo unspecified) returned PrPC TRFRET -6, BJeLR lethal 6, GDH-TPI counter-1 24, Mtb FBA inh 45*, RecA splice inh -4, Mtb FBA confirm 54* and GDH-TPI counter-2 50*.
For CCOC(=O)c1ccc(N2C(=O)c3n[nH]c(C)c3C2c2cccnc2)cc1 (stereo unspecified) the results were PrPC TRFRET 4, BJeLR lethal 2, GDH-TPI counter-1 1, Mtb FBA inh 1 and RecA splice inh -3.
Screening O=c1cc(C(F)F)oc2c1ccc1ccccc12 returned PrPC TRFRET 3, BJeLR lethal -5, GDH-TPI counter-1 17, Mtb FBA inh 31*, RecA splice inh 0, Mtb FBA confirm 59* and GDH-TPI counter-2 46*.
For O=C(O)/C(=C\c1cccs1)c1ccccc1 the results were PrPC TRFRET 4, BJeLR lethal -3, GDH-TPI counter-1 3, Mtb FBA inh -1 and RecA splice inh -2.
Screening O=C(Nc1cccc2ccccc12)N1CC=CCC1 returned PrPC TRFRET 1, BJeLR lethal 2, GDH-TPI counter-1 -6, Mtb FBA inh 40*, RecA splice inh -1, Mtb FBA confirm 5 and GDH-TPI counter-2 3.
